# CF NFkB block: cystic fibrosis NF-kB activation inhibition | KKLEB NF-kB-GFP reporter, PAF-induced, GFP fluorescence overnight | inhibition, % at 5 µM | actives 0.86% (n = 360,000);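 active means at least 50% inhibition at 5 µM, scaled per plate between neutral and stimulator controls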;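 further: PAF is a Pseudomonas aeruginosa culture filtrate used as stimulus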
# HIF-2a inh: HIF-2a inhibition; 786-0 RCC cells HIF-2a reporter, luciferase luminescence, overnight; inhibition, % at 18.8 µM; actives 0.72% (n = 360,000); AID 624352;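 active means inhibition of the luminescence signal of 40% or more relative to plate controls, in a single-dose primary screen at 18.75 µM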
# Peg3 prom inh: reduces Peg3 promoter-driven luciferase expression in HeLa | AID 588405 | actives 1.7% (n = 360,000) | HeLa PEG-Prom luciferase reporter, luminescence, overnight | inhibition, % at 20 µM;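 active means inhibition of at least 50% at 20 µM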
# Shn3 inh set2: inhibitors of Schnurri-3 3'UTR reporter in osteoblasts | Clone20 osteoblast Shn3 3'UTR firefly luciferase, 24 h | inhibition, % at 12.5 µM | actives 0.52% (n = 360,000) | AID 588674;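 active means mean inhibition of at least 75% with every replicate also reaching 75%; inconclusive means mean inhibition at least 75% but some replicate below; inactive means mean inhibition below 75%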
# MITF TRPM1 inh: MITF TRPM1 promoter inhibition in SK-MEL-5 cells; SK-MEL-5 TRPM1 promoter luciferase, 24 h; inhibition, % at 12.5 µM; actives 0.83% (n = 330,000); AID 488899;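 active means mean inhibition across replicates of 60% or more, whatever share of single replicates reaches that level; inconclusive means some that reach 60%, reason not given; inactive means mean inhibition across replicates below 60%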
# KKLEB cytotox: CF airway cell cytotoxicity counter-screen | actives 0.36% (n = 360,000) | AID 602141 | activity change (cytotoxicity), % at 5 µM | KKLEB CF airway cells viability, ATPlite luminescence, overnight; stronger effect = lower value; cells stimulated with P. aeruginosa culture filtrate;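 active means corrected activity change at or below -50% at 5 µM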
# Hits are given with their value; . = inactive; ? = inconclusive; / = no result given. A selection: hits, their analogues and other compounds. The true share with any hit is near 2.7%.
SMILES,CF NFkB block,HIF-2a inh,Peg3 prom inh,Shn3 inh set2,MITF TRPM1 inh,KKLEB cytotox
C/C(=N\NC(=O)COc1ccccc1-c1ccccc1)c1cccnc1,.,.,.,.,.,.
COc1ccc2ccccc2c1/C=N/NC(=O)c1nnn(-c2nonc2N)c1C(C)C,.,.,.,.,.,.
O=C1c2ccc3c4c(ccc(c24)C(=O)N1c1cccc(O)c1)C(=O)N(c1cccc(O)c1)C3=O,50.7,.,.,/,99.9,.
COC(=O)CC1(c2cccc3ccccc23)C(=O)c2ccccc2C1=O,.,78,.,.,.,.
Cc1ccc(NC(=O)C(C)Sc2nnc3n2CCCCC3)cc1S(=O)(=O)N1CCOCC1 (stereo unspecified),.,.,.,.,/,.
COc1ccc(C(C(=O)c2ccccc2)c2ccccc2)cc1 (stereo unspecified),/,.,/,/,/,/
O=C(/C(=C/O)N=Nc1ccccc1)c1ccc(Cl)cc1,62.8,.,.,.,.,.
Cc1ccc(NC2=C(Cl)C(=O)c3ccccc3C2=O)cc1,.,.,96,.,103,.
CC1(c2ccccc2)CC(C)(C)N2C(=O)/C(=C3\SC(=S)NC3=O)c3cccc1c32 (stereo unspecified),61.1,.,.,.,.,.
O=[N+]([O-])c1c(NCCCO)cc(SCc2ccco2)c2nonc12,.,.,.,.,.,.
Cc1ccc(C(=O)/C=C/c2ccc(-c3ccc(C)cc3)o2)cc1,.,.,73.6,92.5,.,.
CC(C)Oc1ccc(C(CCN)C2CCCCC2)cc1 (stereo unspecified),.,.,105,.,88,.
CC1(C)Cc2c(sc(NC(=O)c3ccc4ncsc4c3)c2C(N)=O)C(C)(C)N1,.,.,.,.,78,.
COc1ccccc1NS(=O)(=O)c1cc(-c2cnc(C3CC3)o2)ccc1C,.,.,52,.,.,.
CN(Cc1cc(Cl)cc(Cl)c1)CC(C(=O)c1ccccc1)c1ccccc1 (stereo unspecified),.,.,.,.,84,.
CCOC(=O)[C@]12CCCC=C1N(CCc1ccc(OC)c(OC)c1)C(=O)[C@H](CC(=O)N1CCSCC1)C2,/,.,/,/,/,/
Cc1cc(=O)[nH]c(N/N=C/c2ccccn2)n1,.,.,.,89,.,.
COc1ccc(-c2csc(NC(=O)c3ccccc3NS(=O)(=O)c3ccc(C)cc3)n2)cc1,57,.,55,.,.,-52
CCN(CC)c1ccc(NC(=O)CCCCCN2C(=O)c3ccccc3C2=O)cc1,.,.,.,.,.,.
CN(C)c1ccc(-c2cc(O)c3ncccc3c2)cc1,.,.,.,.,.,.
O=C1OC(CN(Cc2ccccc2)Cc2ccccc2)CN1N=Cc1ccc([N+](=O)[O-])o1 (stereo unspecified),.,.,.,.,82,.
CCN(Cc1ccccc1)c1ccc(/C=C(\C#N)c2ccccn2)cc1,.,.,.,.,.,.
CC(Sc1nc2ccccc2c(=O)n1C)C(=O)Nc1ccc2c(c1)OCCO2 (stereo unspecified),.,.,.,86,.,.
CCCc1c(C(=O)N/N=C(\C)c2ccccc2O)nnn1-c1nonc1N,.,.,.,.,/,.
O=C(NNC(=O)C1CCN(S(=O)(=O)c2ccc(Cl)cc2)CC1)c1ccccc1O,.,.,.,87,.,.
SMILES,CF NFkB block,HIF-2a inh,Peg3 prom inh,Shn3 inh set2,MITF TRPM1 inh,KKLEB cytotox
CN(C1=C(NC(=O)c2ccccc2)C(=O)c2ccccc2C1=O)C1CCS(=O)(=O)C1 (stereo unspecified),.,.,.,.,103,.
Cc1ccc(NC(=O)C2CCN(S(=O)(=O)c3ccc4c(c3)NC(=O)C(C)S4)CC2)cc1C (stereo unspecified),.,.,.,88,.,.
COc1cc(C(=O)NC2CCN(C)CC2)ccc1Nc1ncc2c(n1)N(Cc1ccccc1)CCC(=O)N2C,.,.,.,.,.,.
COC(=O)N1CCCCC1c1cc(C(=O)NCc2cccnc2)no1 (stereo unspecified),.,.,.,.,/,.
O=C(COc1ccccc1-c1ccccc1)N/N=C/c1ccc2ccccc2c1,62,.,.,.,.,.
O=C(C(=O)N1CCC(Cc2ccccc2)CC1)c1ccccc1,/,.,/,/,/,/
C[C@@H]1CN([C@H](C)CO)C(=O)c2cc(Br)cnc2O[C@@H]1CN(C)Cc1ccc(F)cc1,.,.,.,.,/,.
Cc1cccc(C(=O)OCC(=O)NCc2cccs2)c1,.,.,.,.,.,.
CCOC(=O)C1CCCN(C(=O)Cn2sc3nc(C)cc(C)c3c2=O)C1 (stereo unspecified),.,.,.,97,.,.
O=C(OCCOc1ccc(Cl)cc1)c1cc(S(=O)(=O)N2CCCCC2)ccc1N1CCOCC1,.,.,.,90,.,.
COc1cccc(CN(C)C(=O)CCN(c2ccccc2)S(=O)(=O)c2ccc(C)cc2)c1OC,.,.,.,.,.,.
COc1ccc(CN2C(=O)CCC2(C)c2nnnn2-c2ccc3c(c2)OCCO3)cc1OC (stereo unspecified),/,.,/,/,/,/
Cc1cc(-c2ccccc2)nc(N/N=C/c2ccc(O)cc2)n1,.,.,.,.,.,.
CC(=O)N1CC2(CC(c3ccccc3C(F)(F)F)=NO2)CN1c1ccc(Cl)cc1 (stereo unspecified),.,.,.,.,/,.
CC(=O)c1c(C)[nH]c(C(=O)OCC(=O)Nc2ccc(Cl)cc2[N+](=O)[O-])c1C,.,.,.,92,.,.
Cc1ccc(-c2ccc(CN3C(CC(C)C)C(=O)N(Cc4cn(Cc5ccco5)nn4)CCS3(=O)=O)cc2)cc1 (stereo unspecified),.,.,.,.,/,.
CC(=O)Nc1ccc(C(=O)N2CCCCC2c2cc(C(=O)Nc3cccc4c3CCCC4)no2)cc1 (stereo unspecified),.,.,.,.,/,.
CCOc1ccccc1C1C2=C(COC2=O)Nc2cc3c(cc21)OCO3 (stereo unspecified),54,.,.,.,.,.
CN1CCN(c2ccc(CNC(=O)c3cccc4c(-c5ccc(F)c(F)c5)coc34)cc2)CC1,.,.,73,.,/,.
CC1(C(=O)Nc2ccc3c(c2)OCCO3)CSCC(=O)N1CCc1ccccc1F (stereo unspecified),/,.,/,/,/,/
O=C(NOC(=O)c1ccccc1)c1ccccc1,.,.,.,/,.,.
CC[C@H](C)Cc1cn([C@@H](CCCN=C(NC(=O)OC(C)(C)C)NC(=O)OC(C)(C)C)C(=O)NCCCCCCCCCCC(=O)N2CCN(C(=O)OC(C)(C)C)CC2)nn1,.,.,54,.,.,.
CCCCCCCc1ccc(-c2ccc(O)cc2)nc1,.,.,.,.,.,.
O=C(Nc1ccc(F)c(F)c1)c1ccc(F)c(S(=O)(=O)N2CCC3(CC2)OCCO3)c1,.,.,.,84,.,.
C[C@@H]1C[C@H]2[C@@H]3CCC4=CC(=O)C=C[C@]4(C)[C@@]3(F)[C@@H](O)C[C@]2(C)[C@H]1C(=O)CO,72,.,.,.,.,.
C/C(=N\NC(=O)COc1ccccc1-c1ccccc1)c1ccccn1,.,.,.,98,84,.
CCCc1nc2c3ccccc3ccn2c1Cc1ccc(OC)cc1C,.,.,.,.,/,.
CCCCC(=O)N(C)c1c(CC)nc2c(OCc3ccccc3C)cccn12,.,.,.,.,/,.

# Screens: PubChem BioAssay, several laboratories
